# Tests used:
# Assay in all cases: DAPPL (digital affinity profiling via proximity ligation, sequencing); 10 mM Tris-HCl pH 7.5, 50 mM NaCl, 1 mM DTT, 4% glycerol, room temperature, 30 min; GST-TFs on glutathione beads, 16-mer random dsDNA library, 0.1% formaldehyde crosslink after washing; high values mean tight binding
# [1] = target: T1, FEV (Homo sapiens, UniProt Q99581 1-238); settings: protein: recombinant; tags: N-terminal GST; dsDNA, one strand shown
# T1 sequence: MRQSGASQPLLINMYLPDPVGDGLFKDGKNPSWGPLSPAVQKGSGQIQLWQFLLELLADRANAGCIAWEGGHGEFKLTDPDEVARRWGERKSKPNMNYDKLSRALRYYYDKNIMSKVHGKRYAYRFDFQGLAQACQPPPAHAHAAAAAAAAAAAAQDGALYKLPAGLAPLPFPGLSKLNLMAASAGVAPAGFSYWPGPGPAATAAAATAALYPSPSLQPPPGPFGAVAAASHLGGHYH
# Summary of the method: (§1)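 Pools of DNA-barcoded human transcription factors, expressed in yeast as GST fusions on glutathione beads and combined with a tag-only sample, were incubated with 200 nmole of a 16-mer random double-stranded DNA library. Incubation took 30 min at room temperature in Tris/NaCl/DTT/glycerol buffer and was followed by washing, 0.1% formaldehyde crosslinking, proximity ligation (BsaI/T4 ligase, 1 h, 37 °C), PCR amplification and sequencing on an Illumina NextSeq500. Binding signal is the ratio of a hexamer's read frequency for a factor to its frequency for the tag-only sample.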
# [2] = target: ETV5 (Homo sapiens, UniProt P41161 1-510); settings: protein: recombinant; tags: N-terminal GST; dsDNA, one strand shown
# Summary of the method: as §1
# [3] = target: HSF1 (Homo sapiens, UniProt Q00613 1-529); settings: protein: recombinant; tags: N-terminal GST; chain copies: 3; dsDNA, one strand shown
# Summary of the method: as §1
# [4] = target: T2, SPIC (Homo sapiens, UniProt Q8N5J4 1-248); settings: protein: recombinant; tags: N-terminal GST; dsDNA, one strand shown
# T2 sequence: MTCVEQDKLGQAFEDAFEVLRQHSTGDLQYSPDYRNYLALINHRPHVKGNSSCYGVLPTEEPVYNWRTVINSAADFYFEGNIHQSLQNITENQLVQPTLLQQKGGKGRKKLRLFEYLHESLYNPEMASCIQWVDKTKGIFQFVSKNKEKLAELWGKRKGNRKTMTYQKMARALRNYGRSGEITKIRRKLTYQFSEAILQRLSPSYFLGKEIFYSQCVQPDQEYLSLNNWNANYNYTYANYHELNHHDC
# Summary of the method: as §1
# [5] = target: ELF4 (Homo sapiens, UniProt Q99607 1-663); settings: protein: recombinant; tags: N-terminal GST; dsDNA, one strand shown
# Summary of the method: as §1
# [6] = target: T3, ELK4 (Homo sapiens, UniProt P28324-2 1-405); settings: protein: recombinant; tags: N-terminal GST; dsDNA, one strand shown
# T3 sequence: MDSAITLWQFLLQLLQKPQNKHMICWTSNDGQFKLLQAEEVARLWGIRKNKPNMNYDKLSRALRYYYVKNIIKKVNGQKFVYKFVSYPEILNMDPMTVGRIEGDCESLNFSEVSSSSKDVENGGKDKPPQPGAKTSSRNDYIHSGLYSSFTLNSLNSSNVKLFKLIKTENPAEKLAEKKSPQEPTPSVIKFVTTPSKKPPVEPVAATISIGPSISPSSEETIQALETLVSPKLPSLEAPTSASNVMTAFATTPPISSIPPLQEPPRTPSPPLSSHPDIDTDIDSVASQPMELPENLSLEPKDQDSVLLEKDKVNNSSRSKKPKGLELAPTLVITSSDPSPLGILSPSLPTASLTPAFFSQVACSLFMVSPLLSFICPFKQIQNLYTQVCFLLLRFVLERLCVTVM
# Summary of the method: as §1
# [7] = target: T4, ETV2 (Homo sapiens, UniProt O00321 1-342); settings: protein: recombinant; tags: N-terminal GST; dsDNA, one strand shown
# T4 sequence: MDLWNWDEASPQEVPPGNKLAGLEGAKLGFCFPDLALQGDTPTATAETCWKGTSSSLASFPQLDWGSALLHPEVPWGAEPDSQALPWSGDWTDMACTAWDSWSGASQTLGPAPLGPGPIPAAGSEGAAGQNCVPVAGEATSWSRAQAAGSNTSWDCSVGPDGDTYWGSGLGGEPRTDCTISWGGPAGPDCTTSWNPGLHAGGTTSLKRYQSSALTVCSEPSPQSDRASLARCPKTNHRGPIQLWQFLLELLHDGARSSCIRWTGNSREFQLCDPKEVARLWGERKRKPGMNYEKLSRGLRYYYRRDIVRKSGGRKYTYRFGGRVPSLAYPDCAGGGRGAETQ
# Summary of the method: as §1
# [8] = target: T5, ELF3 (Homo sapiens, UniProt P78545 1-371); settings: protein: recombinant; tags: N-terminal GST; dsDNA, one strand shown
# T5 sequence: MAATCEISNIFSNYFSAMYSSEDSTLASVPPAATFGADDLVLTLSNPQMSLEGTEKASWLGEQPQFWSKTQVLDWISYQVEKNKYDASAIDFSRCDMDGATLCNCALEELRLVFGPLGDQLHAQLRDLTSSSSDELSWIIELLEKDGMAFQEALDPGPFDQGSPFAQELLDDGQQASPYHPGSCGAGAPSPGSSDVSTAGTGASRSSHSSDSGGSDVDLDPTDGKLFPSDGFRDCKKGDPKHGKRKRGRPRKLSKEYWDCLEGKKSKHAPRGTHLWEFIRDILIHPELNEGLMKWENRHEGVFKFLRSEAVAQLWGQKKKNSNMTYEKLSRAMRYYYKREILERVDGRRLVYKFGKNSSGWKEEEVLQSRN
# Summary of the method: as §1
# [9] = target: CRX (Homo sapiens, UniProt O43186 1-299); settings: protein: recombinant; tags: N-terminal GST; dsDNA, one strand shown
# Summary of the method: as §1
# [10] = target: ETV1 (Homo sapiens, UniProt P50549 1-477); settings: protein: recombinant; tags: N-terminal GST; dsDNA, one strand shown
# Summary of the method: as §1
# [11] = target: T6, ERF (Homo sapiens, UniProt P50548 1-548); settings: protein: recombinant; tags: N-terminal GST; dsDNA, one strand shown
# T6 sequence: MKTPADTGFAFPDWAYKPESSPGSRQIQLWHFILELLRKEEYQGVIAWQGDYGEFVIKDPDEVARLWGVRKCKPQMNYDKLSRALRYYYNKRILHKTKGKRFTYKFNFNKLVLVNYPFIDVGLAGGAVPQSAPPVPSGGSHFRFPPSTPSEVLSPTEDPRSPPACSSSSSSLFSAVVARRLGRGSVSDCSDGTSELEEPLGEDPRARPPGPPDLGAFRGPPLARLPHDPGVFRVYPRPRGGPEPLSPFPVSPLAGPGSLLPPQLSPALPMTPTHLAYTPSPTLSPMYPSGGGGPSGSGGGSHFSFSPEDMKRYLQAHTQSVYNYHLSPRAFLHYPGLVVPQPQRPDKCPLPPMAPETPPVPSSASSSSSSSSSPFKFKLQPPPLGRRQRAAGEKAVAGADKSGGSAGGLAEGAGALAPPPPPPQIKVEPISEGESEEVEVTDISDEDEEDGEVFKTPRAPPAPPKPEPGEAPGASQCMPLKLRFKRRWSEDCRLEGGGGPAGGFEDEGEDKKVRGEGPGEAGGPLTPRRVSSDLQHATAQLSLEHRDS
# Summary of the method: as §1
# [12] = target: T7, ETV3L (Homo sapiens, UniProt Q6ZN32 1-361); settings: protein: recombinant; tags: N-terminal GST; dsDNA, one strand shown
# T7 sequence: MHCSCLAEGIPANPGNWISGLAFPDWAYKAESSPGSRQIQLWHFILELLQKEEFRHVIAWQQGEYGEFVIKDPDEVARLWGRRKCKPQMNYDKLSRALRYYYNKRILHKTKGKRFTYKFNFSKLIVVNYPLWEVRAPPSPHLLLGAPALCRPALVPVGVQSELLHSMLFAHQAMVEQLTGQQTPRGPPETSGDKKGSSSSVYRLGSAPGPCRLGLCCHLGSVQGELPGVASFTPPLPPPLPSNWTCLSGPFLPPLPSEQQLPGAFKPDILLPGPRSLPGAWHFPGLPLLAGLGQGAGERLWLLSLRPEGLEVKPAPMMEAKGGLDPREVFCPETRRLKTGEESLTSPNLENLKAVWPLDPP
# Summary of the method: as §1
# [13] = target: T8, ETS2 (Homo sapiens, UniProt P15036 1-469); settings: protein: recombinant; tags: N-terminal GST; dsDNA, one strand shown
# T8 sequence: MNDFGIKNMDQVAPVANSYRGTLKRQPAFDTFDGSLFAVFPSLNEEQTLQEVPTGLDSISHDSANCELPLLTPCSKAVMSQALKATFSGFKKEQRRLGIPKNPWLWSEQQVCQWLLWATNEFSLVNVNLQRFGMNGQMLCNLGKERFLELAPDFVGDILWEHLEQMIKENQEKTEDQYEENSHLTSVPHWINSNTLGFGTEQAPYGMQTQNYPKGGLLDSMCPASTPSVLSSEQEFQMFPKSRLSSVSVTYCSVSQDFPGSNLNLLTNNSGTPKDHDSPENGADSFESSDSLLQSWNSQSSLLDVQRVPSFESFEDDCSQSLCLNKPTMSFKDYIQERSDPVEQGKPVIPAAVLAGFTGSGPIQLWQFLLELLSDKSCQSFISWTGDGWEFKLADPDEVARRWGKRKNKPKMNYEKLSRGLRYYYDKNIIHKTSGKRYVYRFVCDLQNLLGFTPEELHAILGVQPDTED
# Summary of the method: as §1
# [14] = target: T9, SPDEF (Homo sapiens, UniProt O95238 1-335); settings: protein: recombinant; tags: N-terminal GST; dsDNA, one strand shown
# T9 sequence: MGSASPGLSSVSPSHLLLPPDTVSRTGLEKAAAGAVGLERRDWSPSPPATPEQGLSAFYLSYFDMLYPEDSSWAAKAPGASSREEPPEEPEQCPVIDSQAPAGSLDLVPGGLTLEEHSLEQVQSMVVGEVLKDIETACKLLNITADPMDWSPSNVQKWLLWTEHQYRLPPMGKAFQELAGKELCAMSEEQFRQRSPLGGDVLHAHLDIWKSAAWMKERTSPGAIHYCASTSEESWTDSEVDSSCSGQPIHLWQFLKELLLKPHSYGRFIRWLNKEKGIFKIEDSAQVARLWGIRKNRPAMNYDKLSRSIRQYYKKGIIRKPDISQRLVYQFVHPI
# Summary of the method: as §1
# [15] = target: T10, ETV7 (Homo sapiens, UniProt Q9Y603 1-341); settings: protein: recombinant; tags: N-terminal GST; dsDNA, one strand shown
# T10 sequence: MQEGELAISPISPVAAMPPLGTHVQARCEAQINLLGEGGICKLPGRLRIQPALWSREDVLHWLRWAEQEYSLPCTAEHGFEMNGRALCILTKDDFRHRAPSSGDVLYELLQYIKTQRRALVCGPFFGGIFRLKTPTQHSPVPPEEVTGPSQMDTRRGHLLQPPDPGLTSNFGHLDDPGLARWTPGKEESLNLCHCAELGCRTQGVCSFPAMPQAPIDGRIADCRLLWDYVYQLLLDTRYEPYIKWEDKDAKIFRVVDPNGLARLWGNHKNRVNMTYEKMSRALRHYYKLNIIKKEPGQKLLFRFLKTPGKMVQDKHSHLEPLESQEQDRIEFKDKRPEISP
# Summary of the method: as §1
# [16] = target: T11, ELF5 (Homo sapiens, UniProt Q9UKW6-2 1-255); settings: protein: recombinant; tags: N-terminal GST; dsDNA, one strand shown
# T11 sequence: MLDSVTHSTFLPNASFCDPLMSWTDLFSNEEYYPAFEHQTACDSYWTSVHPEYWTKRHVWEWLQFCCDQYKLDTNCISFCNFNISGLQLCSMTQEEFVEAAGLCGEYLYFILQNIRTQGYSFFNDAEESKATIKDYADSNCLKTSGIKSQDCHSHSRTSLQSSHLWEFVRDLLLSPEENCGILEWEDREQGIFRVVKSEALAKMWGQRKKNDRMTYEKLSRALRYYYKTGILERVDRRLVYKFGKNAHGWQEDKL
# Summary of the method: as §1
# [17] = target: T12, ETV3 (Homo sapiens, UniProt P41162-2 1-143); settings: protein: recombinant; tags: N-terminal GST; dsDNA, one strand shown
# T12 sequence: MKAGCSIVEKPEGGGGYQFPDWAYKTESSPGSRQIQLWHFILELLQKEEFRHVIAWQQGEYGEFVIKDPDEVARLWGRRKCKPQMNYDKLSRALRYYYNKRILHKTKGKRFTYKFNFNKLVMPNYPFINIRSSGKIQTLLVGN
# Summary of the method: as §1
# [18] = target: ETV6 (Homo sapiens, UniProt P41212 1-452); settings: protein: recombinant; tags: N-terminal GST; dsDNA, one strand shown
# Summary of the method: as §1
# Chain of ETV1 (P50549 whole entry): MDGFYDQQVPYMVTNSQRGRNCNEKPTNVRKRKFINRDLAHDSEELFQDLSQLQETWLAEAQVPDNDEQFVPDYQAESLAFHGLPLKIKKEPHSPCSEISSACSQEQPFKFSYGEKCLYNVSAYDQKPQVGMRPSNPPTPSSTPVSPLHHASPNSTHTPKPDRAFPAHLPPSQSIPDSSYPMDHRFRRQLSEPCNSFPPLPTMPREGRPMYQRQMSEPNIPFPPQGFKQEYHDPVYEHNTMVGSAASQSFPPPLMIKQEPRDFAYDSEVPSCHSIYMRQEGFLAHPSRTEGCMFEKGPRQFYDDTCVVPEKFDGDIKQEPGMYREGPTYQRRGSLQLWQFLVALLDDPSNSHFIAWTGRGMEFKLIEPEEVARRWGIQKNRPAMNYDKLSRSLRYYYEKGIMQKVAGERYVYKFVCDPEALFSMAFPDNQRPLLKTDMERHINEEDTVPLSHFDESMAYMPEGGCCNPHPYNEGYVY
# Chain of CRX (O43186 whole entry): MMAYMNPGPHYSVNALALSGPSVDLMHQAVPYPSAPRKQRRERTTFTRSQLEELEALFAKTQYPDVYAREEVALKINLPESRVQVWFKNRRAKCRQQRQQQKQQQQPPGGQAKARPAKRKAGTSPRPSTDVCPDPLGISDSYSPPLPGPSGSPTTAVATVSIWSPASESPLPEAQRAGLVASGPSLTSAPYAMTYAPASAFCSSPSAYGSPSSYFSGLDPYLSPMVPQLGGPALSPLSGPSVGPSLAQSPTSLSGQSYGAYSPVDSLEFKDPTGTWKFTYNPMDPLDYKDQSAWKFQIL
# Chain of ETV5 (P41161 whole entry): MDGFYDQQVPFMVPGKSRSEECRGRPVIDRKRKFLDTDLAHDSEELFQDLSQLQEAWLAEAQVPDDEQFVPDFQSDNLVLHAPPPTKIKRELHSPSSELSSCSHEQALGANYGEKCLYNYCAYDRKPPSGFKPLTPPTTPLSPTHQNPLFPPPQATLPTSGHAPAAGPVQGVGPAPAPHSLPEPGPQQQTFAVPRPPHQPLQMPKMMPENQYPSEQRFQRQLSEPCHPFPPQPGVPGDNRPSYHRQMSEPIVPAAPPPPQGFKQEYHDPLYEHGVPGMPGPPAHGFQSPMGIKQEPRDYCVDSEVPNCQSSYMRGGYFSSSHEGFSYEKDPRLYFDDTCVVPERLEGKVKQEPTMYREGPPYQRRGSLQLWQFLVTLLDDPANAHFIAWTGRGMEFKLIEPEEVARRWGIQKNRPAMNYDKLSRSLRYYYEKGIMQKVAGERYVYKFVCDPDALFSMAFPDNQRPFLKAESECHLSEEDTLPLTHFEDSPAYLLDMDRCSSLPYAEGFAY
# Chain of ETV6 (P41212 whole entry): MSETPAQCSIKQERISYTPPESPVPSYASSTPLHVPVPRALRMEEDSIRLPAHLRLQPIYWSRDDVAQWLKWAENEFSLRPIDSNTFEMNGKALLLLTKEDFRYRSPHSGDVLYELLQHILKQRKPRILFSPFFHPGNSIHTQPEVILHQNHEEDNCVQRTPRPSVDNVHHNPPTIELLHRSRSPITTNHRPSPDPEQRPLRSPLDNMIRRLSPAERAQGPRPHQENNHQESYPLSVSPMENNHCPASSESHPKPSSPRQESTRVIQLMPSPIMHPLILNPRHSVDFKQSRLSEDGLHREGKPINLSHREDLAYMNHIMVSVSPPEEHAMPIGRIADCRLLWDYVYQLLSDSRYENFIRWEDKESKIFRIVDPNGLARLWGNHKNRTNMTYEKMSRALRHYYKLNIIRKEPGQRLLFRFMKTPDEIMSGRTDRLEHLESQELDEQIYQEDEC
# Chain of HSF1 (Q00613 whole entry): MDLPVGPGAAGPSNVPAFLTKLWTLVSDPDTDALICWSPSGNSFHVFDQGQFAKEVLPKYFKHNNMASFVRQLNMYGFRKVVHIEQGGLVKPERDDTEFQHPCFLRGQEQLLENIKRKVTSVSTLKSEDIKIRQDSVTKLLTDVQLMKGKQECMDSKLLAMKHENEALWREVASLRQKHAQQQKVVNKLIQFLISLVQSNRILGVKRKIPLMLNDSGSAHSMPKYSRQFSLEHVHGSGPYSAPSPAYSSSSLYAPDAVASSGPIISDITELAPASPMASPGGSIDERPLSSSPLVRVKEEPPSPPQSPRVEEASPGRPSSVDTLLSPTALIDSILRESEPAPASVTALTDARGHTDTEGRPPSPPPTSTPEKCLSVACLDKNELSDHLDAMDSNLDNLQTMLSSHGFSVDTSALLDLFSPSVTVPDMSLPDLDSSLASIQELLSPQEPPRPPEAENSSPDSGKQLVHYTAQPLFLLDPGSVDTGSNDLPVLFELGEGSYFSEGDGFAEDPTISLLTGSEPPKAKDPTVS
# Chain of ELF4 (Q99607 whole entry): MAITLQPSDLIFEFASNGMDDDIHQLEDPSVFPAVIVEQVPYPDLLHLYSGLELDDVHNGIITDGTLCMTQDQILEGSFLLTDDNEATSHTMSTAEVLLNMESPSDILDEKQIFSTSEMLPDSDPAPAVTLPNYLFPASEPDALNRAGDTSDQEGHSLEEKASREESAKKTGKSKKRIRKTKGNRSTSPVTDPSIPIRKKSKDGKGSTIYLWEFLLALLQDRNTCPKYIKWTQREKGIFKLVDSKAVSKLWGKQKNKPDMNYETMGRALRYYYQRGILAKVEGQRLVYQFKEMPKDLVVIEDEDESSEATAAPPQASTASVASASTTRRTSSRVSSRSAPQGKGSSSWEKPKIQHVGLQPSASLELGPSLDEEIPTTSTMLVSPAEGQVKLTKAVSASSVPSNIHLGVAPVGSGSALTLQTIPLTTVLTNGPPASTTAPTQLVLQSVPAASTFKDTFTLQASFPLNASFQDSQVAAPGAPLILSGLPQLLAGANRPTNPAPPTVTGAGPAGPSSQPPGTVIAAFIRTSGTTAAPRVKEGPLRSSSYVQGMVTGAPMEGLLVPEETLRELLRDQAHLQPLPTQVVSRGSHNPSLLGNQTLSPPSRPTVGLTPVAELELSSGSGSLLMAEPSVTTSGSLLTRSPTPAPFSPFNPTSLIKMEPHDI
sequence,measurement,setting,value
CTCTCA,binding signal,[1],"1.44 fold enrichment (6-mer frequency, TF over GST control)"
same,binding signal,[2],"1.35 fold enrichment (6-mer frequency, TF over GST control)"
same,binding signal,[3],"1.2 fold enrichment (6-mer frequency, TF over GST control)"
same,binding signal,[4],"1.21 fold enrichment (6-mer frequency, TF over GST control)"
same,binding signal,[5],"1.42 fold enrichment (6-mer frequency, TF over GST control)"
same,binding signal,[6],"1.45 fold enrichment (6-mer frequency, TF over GST control)"
same,binding signal,[7],"1.33 fold enrichment (6-mer frequency, TF over GST control)"
same,binding signal,[8],"1.47 fold enrichment (6-mer frequency, TF over GST control)"
same,binding signal,[9],"1.24 fold enrichment (6-mer frequency, TF over GST control)"
same,binding signal,[10],"1.51 fold enrichment (6-mer frequency, TF over GST control)"
same,binding signal,[11],"1.5 fold enrichment (6-mer frequency, TF over GST control)"
same,binding signal,[12],"1.39 fold enrichment (6-mer frequency, TF over GST control)"
same,binding signal,[13],"1.42 fold enrichment (6-mer frequency, TF over GST control)"
same,binding signal,[14],"1.32 fold enrichment (6-mer frequency, TF over GST control)"
same,binding signal,[15],"1.11 fold enrichment (6-mer frequency, TF over GST control)"
same,binding signal,[16],"1.28 fold enrichment (6-mer frequency, TF over GST control)"
same,binding signal,[17],"1.43 fold enrichment (6-mer frequency, TF over GST control)"
same,binding signal,[18],"1.36 fold enrichment (6-mer frequency, TF over GST control)"

# — paper PMC7862700, “An all-to-all approach to the identification of sequence-specific readers for epigenetic DNA modifications on cytosine”
